# Laboratory results taken from PubChem BioAssay AID720504 (National Center for Advancing Translational Sciences (NCATS), 2013).
# Among all 360,000 compounds or so, about 10,000 (2.8%) were called active. About 4% were inconclusive and are not listed. The call rests on the fitted dose curve; in most records, active means well fitted inhibition curve with a large enough effect; inconclusive means small, poorly fitted or top-dose-only effect; inactive means flat fitted curve, though single readings scatter. The sample as a whole holds a higher share of actives than the screen did.
# Molecular target: Serine/threonine-protein kinase PLK1 (Homo sapiens) (UniProt P53350)
# Sequence (P53350 whole entry, looked up, the tested form may be a part): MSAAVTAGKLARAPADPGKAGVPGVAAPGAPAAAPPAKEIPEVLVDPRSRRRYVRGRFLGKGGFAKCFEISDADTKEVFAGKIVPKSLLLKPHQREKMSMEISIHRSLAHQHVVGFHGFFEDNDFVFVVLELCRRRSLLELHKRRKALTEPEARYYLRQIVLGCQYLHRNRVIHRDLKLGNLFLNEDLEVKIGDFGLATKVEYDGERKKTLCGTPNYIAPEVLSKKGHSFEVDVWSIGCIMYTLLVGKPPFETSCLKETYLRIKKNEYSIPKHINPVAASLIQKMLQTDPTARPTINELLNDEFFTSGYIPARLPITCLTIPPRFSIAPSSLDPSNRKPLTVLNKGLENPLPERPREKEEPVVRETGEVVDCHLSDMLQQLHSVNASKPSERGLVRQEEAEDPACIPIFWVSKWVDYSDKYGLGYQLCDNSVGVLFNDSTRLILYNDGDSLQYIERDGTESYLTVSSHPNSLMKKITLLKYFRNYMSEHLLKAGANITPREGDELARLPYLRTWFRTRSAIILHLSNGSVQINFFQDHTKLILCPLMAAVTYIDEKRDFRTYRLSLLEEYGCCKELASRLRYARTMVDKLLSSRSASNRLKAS
# Assay: qHTS for Inhibitors of PLK1-PDB (polo-like kinase 1 - polo-box domain): Primary Screen; further: nearly all actives have a fitted effect of over 65% in size; on max response, negative = inhibition: series mostly up to about 57 µM
# Details: Plk1 PBD binding of FITC phosphopeptide, fluorescence polarization
# On the % scale 0 is the no-effect control and ±100 the full control effect; potency means the concentration at half of the fitted maximal effect.
SMILES,"max response, negative = inhibition",Potency
CCOC(=O)N1CCN(S(=O)(=O)c2ccc(-n3cnnn3)cc2)CC1,-22.3% (inactive),–
O=C1CC[C@H](O)CCN1[C@H](CSc1ccc(Br)cc1)Cc1ccccc1,–,11.9 µM (active)
CNc1cnc(-c2cc(OC)c(OC)c(OC)c2)cn1,-14% (inactive),–
N#Cc1ccc(-c2ccc3nccn3c2)cc1,-5.23% (inactive),–
CCOC(=O)c1c(NC(=O)C(C)Sc2c[nH]c3ccccc23)sc2c1CCC2 (centres undefined),-20.8% (inactive),–
O=C(Nc1ccccc1)c1ccccc1Br,-3.61% (inactive),–
CC1(C(=O)NCc2ccccc2)CN(S(C)(=O)=O)CC(=O)N1CC(F)(F)F (centres undefined),3.31% (inactive),–
CCN1/C(=C\c2ccc3ccccc3[n+]2CC)Sc2cc(C)ccc21,18.1% (inactive),–
Cc1noc(C)c1CCC(=O)N1CCCC(CO)(Cc2ccccc2)C1 (centres undefined),-15.4% (inactive),–
CC1=C(C(=O)N2CCOCC2)CC(CC(=O)NCc2cccs2)C(=O)N1CCCN1CCCC1=O (centres undefined),-11.8% (inactive),–
CN(C)c1ccnc(Nc2ccc(F)cc2)c1C#N,-0.535% (inactive),–
COc1ccc(NC(=O)c2sc(=O)n(Cc3ccc(S(=O)(=O)N(C)C)cc3)c2C)cc1,-0.145% (inactive),–
COc1ccc(NC(=O)CN2C(=O)NC(C)(c3ccccc3)C2=O)cn1 (centres undefined),2.84% (inactive),–
Cc1ccc(C(=O)N/C(=C\c2ccc(F)cc2)C(=O)NCCN2CCOCC2)cc1,-16.1% (inactive),–
COCCNC(=S)Nc1cc(S(=O)(=O)N2CCOCC2)ccc1N1CCCCC1,–,2.99 µM (active)
Cc1ccc(C)c(NC(=S)NNC(=S)Nc2ccc(C(C)C)cc2)c1,–,18.9 µM (active)
CC(C)Oc1ccc(CN2CCC2(C)C(=O)NCc2ccc(C(F)(F)F)cc2)cc1 (centres undefined),6.37% (inactive),–
O=C1[C@H]2[C@@H](c3ccc(C(F)(F)F)cc3)N[C@]3(CCCN(Cc4ccc(Br)cc4)C3=O)[C@H]2C(=O)N1Cc1ccccc1,8.62% (inactive),–
CNc1cc(-c2c(OC)cccc2OC)ncn1,-6.78% (inactive),–
Clc1ccc(-c2cccc3nccn23)cc1,-1.38% (inactive),–
CN(C)CCn1c(=S)[nH]c2ccc(Cl)cc2c1=O,-5.51% (inactive),–
C=Cc1ccc(C(=O)N2CCCC(CCC(=O)N3CCN(c4ccccn4)CC3)C2)cc1 (centres undefined),–,21.2 µM (active)
CC(=O)Nc1cccc(-c2cc3nc(NCc4cccnc4)n(C)c(=O)c3s2)c1,-0.405% (inactive),–

SMILES,"max response, negative = inhibition",Potency
CCOC(=O)CSc1nccc(N(C)C)c1C#N,-3.55% (inactive),–
Nc1nc2c(ncn2[C@@H]2O[C@H](CNCc3ccc(OCCCN4CCOCC4)cc3)[C@@H](O)[C@H]2O)c(=O)[nH]1,-2.1% (inactive),–
Cc1ccc(-c2nn(-c3ccccc3)cc2/C=C/C(=O)Nc2cccc(S(N)(=O)=O)c2)cc1,-5.39% (inactive),–
Cc1nc(SCC(=O)N2CC(=O)Nc3ccccc32)c2c(C)c(C)sc2n1,-1.22% (inactive),–
O=C(c1ccc(CSc2ccccc2)cc1)N1CCCCCC1,-2.73% (inactive),–
Cc1cccc(NC(=O)CSC(N)=O)c1C,-17.1% (inactive),–
COc1ccc(C(O)c2nc(-c3ccc(OC)nc3)cs2)cc1 (centres undefined),6.19% (inactive),–
Cc1ccc(C(=O)N2CC(=O)Nc3ccc(F)cc3C2c2ccc(F)cc2)cc1 (centres undefined),1.6% (inactive),–
c1ccc(Cn2nnc3c(NCC4CC4)ncnc32)cc1,-24.2% (inactive),–
CCOc1cc(/C=N/n2cnnc2)c(Br)cc1O,-5.37% (inactive),–
Cc1cc(Cl)ccc1-c1nc(NCCN(C)C)nc2ccsc12,-8.63% (inactive),–
Cc1nn(CC(=O)N2CCCCC2)c(=O)c2nn(-c3ccccc3)c(C)c12,-14.5% (inactive),–
Cc1ccc(NC(=O)Cn2c(C)csc2=O)cc1,-1.66% (inactive),–
COc1ccccc1-c1cc(NC(C)=O)c2ncc(-c3ccc(F)cc3)n2c1,-2.69% (inactive),–
CC(=O)Nc1cccc(Nc2ccc(C#N)cc2)c1,0.998% (inactive),–
C[C@H]1CN(c2ccc(Br)cc2)C(=O)[C@@H]1CC(=O)Nc1ccc(Br)cc1,1% (inactive),–
C[C@@H]1CC2=C(C(=O)OC(C)(C)O2)[C@@H](C2CC2)O1,-2.71% (inactive),–
CCC(Oc1ccccc1)C(=O)OCC(=O)Nc1c(C)nn(-c2ccccc2)c1C (centres undefined),-0.819% (inactive),–
COc1ccc([C@H]2CC(=O)C=C(c3ccc(C)cc3)C2)cc1,-18.7% (inactive),–
Cn1nc(N)c2ncc(C(Cl)(Cl)Cl)nc21,-4.91% (inactive),–
Cc1nn(C)c(C)c1C(C)NC(=O)c1ccc(OC2CCN(Cc3ccccn3)CC2)cc1 (centres undefined),–,2.12 µM (active)
COc1ccc(NC(=O)CSc2nnnn2-c2cccc(OC)c2)cc1,5.21% (inactive),–
Cc1cc(C)n2c(Nc3c(C)cccc3C)c(CCc3ccccc3)nc2n1,-7.58% (inactive),–

SMILES,"max response, negative = inhibition",Potency
COc1cc(C(=S)N2CCOCC2)cc(OC)c1OC(=O)c1ccc([N+](=O)[O-])cc1[N+](=O)[O-],-24.3% (inactive),–
CC(=O)OCC(C)n1c(=O)c2ccccc2n1C(C)=O (centres undefined),1.28% (inactive),–
CCc1nc2c(OCCOc3ccccc3)cccn2c1N(C)C(=O)c1cccs1,-1.33% (inactive),–
CC(C)Cc1ccc(-c2cc3nc(NCc4cccc(Cl)c4)ccn3n2)cc1,-0.174% (inactive),–
CCOC(=O)C1CCCN(C(=O)c2ccc(C)c(F)c2)CC1 (centres undefined),-7.52% (inactive),–
O=C(/C=C/[C@H]1O[C@@H](n2ccc(=O)[nH]c2=O)[C@H](O)[C@@H]1O)NCc1ccccn1,0.76% (inactive),–
Nc1ccccc1SC(C[N+](=O)[O-])c1ccccc1 (centres undefined),–,0.752 µM (active)
S=c1[nH]c2ccccc2c2ccccc12,–,18.9 µM (active)
COC(=O)C1=C(N)Oc2cc(C)oc(=O)c2C1c1cccnc1 (centres undefined),-10.6% (inactive),–
O=C1NC[C@H](Cc2ccc(O)cc2)N(C[C@H]2CCCN2C[C@H](Cc2ccccc2)N2C[C@H](Cc3ccccc3)N(CCc3ccccc3)C(=O)C2=O)C1=O,-6.61% (inactive),–
CC(=NNC(N)=O)C1CC2CCC1CC2 (centres undefined),-7.72% (inactive),–
Cc1ccc(C(=O)N2CCCc3ccccc32)c(Cl)c1,3.98% (inactive),–
O=C1CSC(=S)N1/N=C/c1ccc(O)c([N+](=O)[O-])c1,–,23.8 µM (active)
CC1=NOC(=O)/C1=C\c1ccccc1,–,16.8 µM (active)
O=C(NC(=S)Nc1ccccc1C(=O)O)c1ccc(-c2ccc(Br)cc2)o1,–,13.4 µM (active)
COc1ccc(CC(=O)NCc2nnc(SCC(=O)Nc3nccs3)n2C)cc1,3.83% (inactive),–
Cc1ccc(-n2nc(-c3ccco3)cc2C(=O)NCc2cccnc2)cc1,–,9.47 µM (active)
N#Cc1c(-c2ccccc2)nc(SCc2ccc([N+](=O)[O-])cc2)[nH]c1=O,–,26.7 µM (active)
OC[C@@H]1CN(Cc2ccc3c(c2)OCO3)C[C@H](n2cnc3c(NCc4ccco4)ncnc32)O1,-2.35% (inactive),–
O=C(Cn1ncc(N2CCCC2)c(Br)c1=O)c1ccc(Cl)cc1,-7.29% (inactive),–
CCc1nc2ccc(C(=O)Nc3ccc(OC)c(OC)c3)cn2c1N(C)C(=O)c1cccc(OC)c1,-6.83% (inactive),–
CCc1ccc(NC(=O)Cn2ncn3c(cc4ccccc43)c2=O)cc1,–,15 µM (active)
COc1cc(C(=O)OCCCN2CCOCC2)cc(OC)c1OC,0.976% (inactive),–

SMILES,"max response, negative = inhibition",Potency
NC1=CC(=O)C(=O)c2cccnc21,-7.35% (inactive),–
CC(C)c1ccc(NC(=O)Cn2ncc3ccccc32)cc1,5.15% (inactive),–
CN(C)CCNC(=O)c1cccc(-c2cnc3c(NC=O)cc(-c4cccc(C(F)(F)F)c4)cn23)c1,-13.6% (inactive),–
O=C(NC1CCN(C(=S)Nc2ccc(Cl)cc2)CC1)C1CCCCC1,-11.1% (inactive),–
COc1ccc(N(C)C(=O)CCS(=O)(=O)c2cccc3nsnc23)cc1,-20.6% (inactive),–
Cc1sc(NC(=O)C2C3CCC(O3)C2C(=O)O)c(C(=O)OC(C)C)c1-c1ccc(Cl)cc1 (centres undefined),–,7.52 µM (active)
COc1ccc(C(=O)Nc2c(Cl)cc(Cl)cc2C(=O)N2CCC(C)CC2)cc1,-14.4% (inactive),–
CS(=O)(=O)c1ccc(Cl)c(NC(=O)COC(=O)c2ncc(Cl)c(Cl)c2Cl)c1,-10.8% (inactive),–
COc1cc(=O)[nH]c(=O)n1C(=O)Cc1ccccc1,–,2.99 µM (active)
O[C@@H]1C[C@H](c2ccccc2)N(Cc2cccs2)C[C@H]1n1cc(C2CC2)nn1,-0.363% (inactive),–
COc1cccc(-c2nc(CS(=O)(=O)CC(=O)NCCc3ccc(OC)c(OC)c3)c(C)o2)c1,–,18.9 µM (active)
Cc1ccc(CNC(=O)Cc2cn(C)c3ccccc23)cc1,-3.92% (inactive),–
O=C(Cc1ccc2c(c1)CCCC2)Nc1ccccc1Cl,–,16.8 µM (active)
CC1(Oc2cccc(F)c2)CCN(Cc2ccccc2OC(F)F)C1 (centres undefined),-10.6% (inactive),–
C/C=N/NC(=O)CCCC(=O)N/N=C/C,–,29.9 µM (active)
Cc1cn(C2C=CC(CO)O2)c(=O)[nH]c1=O (centres undefined),–,29.9 µM (active)
Cc1nonc1C(=O)N/N=C/c1ccc(O)cc1,-1.21% (inactive),–
Cc1ccccc1C(=O)Nc1ccccc1Sc1ccccc1,2.65% (inactive),–
CC(=O)N1Cc2cc(C(=O)NCc3cccc(F)c3)nc(-c3cccc(C4=CCCC4)c3)c2[C@H]1CCO,-3.4% (inactive),–
Cc1cccc(N2CCN(C(=O)C3CCN(S(=O)(=O)c4cnc[nH]4)CC3)CC2)c1C,3.15% (inactive),–
